Source: paper PMC11995724, “Antibiotic target discovery by integrated phenotypic and activity-based profiling of electrophilic fragments” (Cell chemical biology, 2025)
Among all 3,200 compounds or so, about 110 (3.4%) showed an effect of 50% or more. Shown is part of a subset that was picked to be rich in strong results.

Test system: T1, V. cholerae SAD30
T1 construct: SAD30
Set-up: species or system S. aureus MSSA476 (TSB) or V. cholerae SAD30 (LB); 384-well bacterial growth screen at 25 uM, OD600 relative to DMSO control
Conditions: relative growth, OD600, LB; 25 µM; inhibitor

Row | SMILES | % of control remaining
1 | Cc1cccc(Cl)c1CCCNC(=O)CCl [7-F04, 2-chloro-N-[3-(2-chloro-6-methylphenyl)propyl]acetamide] | 91.9874%
2 | Cc1cc(C)c(C(=O)CCl)c(C)c1 [10-C08, 2-chloro-1-(2,4,6-trimethylphenyl)ethan-1-one] | 98.9675%
3 | N#CC(=Cc1ccc(C#N)cc1)C(=O)Nc1cccc(Cl)c1Cl [8-J05, 2-cyano-3-(4-cyanophenyl)-N-(2,3-dichlorophenyl)prop-2-enamide] | 72.9436%
4 | Cc1nc(C)c(C(=O)CCl)o1 [10-N08, 2-chloro-1-(2,4-dimethyl-1,3-oxazol-5-yl)ethan-1-one] | 41.4572%
5 | C=CC(=O)NC1CN(S(=O)(=O)c2ccc3c(c2)OCCO3)C1 [2-E11, N-[1-(2,3-dihydro-1,4-benzodioxine-6-sulfonyl)azetidin-3-yl]prop-2-enamide] | 95.7541%
6 | Cc1cc(C(=O)CCl)c(C)n1CC(N)=O [10-O16, 2-[3-(2-chloroacetyl)-2,5-dimethyl-1H-pyrrol-1-yl]acetamide] | 94.6035%
7 | O=C(CCl)Nc1cccc(Oc2ccccc2)c1 [4-P19, 2-chloro-N-(3-phenoxyphenyl)acetamide] | 96.6142%
8 | COc1ccccc1NC(=O)C(C)Cl (stereo not shown) [5-L20, 2-chloro-N-(2-methoxyphenyl)propanamide] | 97.5097%
9 | C=CC(=O)NCc1csc(C(C)(C)C)n1 [2-C09, N-[(2-tert-butyl-1,3-thiazol-4-yl)methyl]prop-2-enamide] | 91.5854%
10 | CC(Cl)C(=O)N1Cc2ccccc2OCC1C (stereo not drawn) [7-F11, 2-chloro-1-(3-methyl-2,3,4,5-tetrahydro-1,4-benzoxazepin-4-yl)propan-1-one] | 75.731%
11 | C=CC(=O)NCCn1nc(C)cc1C [3-M13, N-[2-(3,5-dimethyl-1H-pyrazol-1-yl)ethyl]prop-2-enamide] | 97.7357%
12 | C=CC(=O)NC(=O)NCc1ccccc1 [1-I04, 1-benzyl-3-(prop-2-enoyl)urea] | 96.861%
13 | CC(Cl)C(=O)N1CCN(c2cc(-c3ccccc3F)n[nH]2)CC1 (stereo not shown) [6-N20, 2-chloro-1-{4-[3-(2-fluorophenyl)-1H-pyrazol-5-yl]piperazin-1-yl}propan-1-one] | 84.7853%
14 | Cc1cccc2[nH]cc(C(=O)CCl)c12 [10-H09, 2-chloro-1-(4-methyl-1H-indol-3-yl)ethan-1-one] | 100.526%
15 | O=C(CCl)c1ccc(F)c(F)c1 [10-L13, 2-chloro-1-(3,4-difluorophenyl)ethan-1-one] | 4.208%
16 | CC(=O)Nc1ccc(C(=O)CCl)cc1 [10-O12, N-[4-(2-chloroacetyl)phenyl]acetamide] | 74.4983%
17 | COc1ccc(C=C(C#N)C(=O)Nc2c(C)cccc2C)cc1OC [8-A17, 2-cyano-3-(3,4-dimethoxyphenyl)-N-(2,6-dimethylphenyl)prop-2-enamide] | 86.6757%
18 | CN(Cc1ccccc1)S(=O)(=O)c1ccc(NC(=O)CCl)cc1 [5-K08, N-{4-[benzyl(methyl)sulfamoyl]phenyl}-2-chloroacetamide] | 97.1735%
19 | Cc1cc(C=C(C#N)C(=O)Nc2nccs2)cc(C)c1O [9-D13, 2-cyano-3-(4-hydroxy-3,5-dimethylphenyl)-N-(1,3-thiazol-2-yl)prop-2-enamide] | 84.7723%
20 | Cc1noc(C)c1C(=O)CCl [10-K13, 2-chloro-1-(3,5-dimethyl-1,2-oxazol-4-yl)ethan-1-one] | 23.0664%
21 | CC(=O)NCCc1ccc(C(=O)CCl)cc1 [10-N03, N-{2-[4-(2-chloroacetyl)phenyl]ethyl}acetamide] | 115.8%
22 | O=C(CCl)c1ccc(O)cc1O [10-C14, 2-chloro-1-(2,4-dihydroxyphenyl)ethan-1-one] | 100.682%
23 | O=C(CCl)Nc1ccc(F)c(F)c1F [4-M05, 2-chloro-N-(2,3,4-trifluorophenyl)acetamide] | 104.033%

Row | SMILES | % of control remaining
24 | O=C(CCl)c1c[nH]c2ccccc12 [10-B05, 2-chloro-1-(1H-indol-3-yl)ethan-1-one] | 108.475%
25 | CCc1ccc(OC(C)C(=O)N2CCN(C(=O)C(C)Cl)CC2)cc1 (stereo not shown) [6-H16, 1-[4-(2-chloropropanoyl)piperazin-1-yl]-2-(4-ethylphenoxy)propan-1-one] | 86.302%
26 | N#CC(=Cc1ccccc1Cl)C(=O)Nc1ccc2c(c1)OCCO2 [8-F03, 3-(2-chlorophenyl)-2-cyano-N-(2,3-dihydro-1,4-benzodioxin-6-yl)prop-2-enamide] | 94.4256%
27 | CC(C)C(=O)Nc1ccc(C(=O)CCl)cc1 [10-D04, N-[4-(2-chloroacetyl)phenyl]-2-methylpropanamide] | 37.405%
28 | Cc1c(Cl)cccc1NC(=O)CNC(=O)CCl [5-N20, 2-chloro-N-{[(3-chloro-2-methylphenyl)carbamoyl]methyl}acetamide] | 102.049%
29 | O=C1C=CC(=O)N1c1cccc(O)c1 [10-O07, 1-(3-hydroxyphenyl)-2,5-dihydro-1H-pyrrole-2,5-dione] | 26.4952%
30 | Cn1ccnc1C(=O)CCl [10-C15, 2-chloro-1-(1-methyl-1H-imidazol-2-yl)ethan-1-one] | 101.461%
31 | C=CC(=O)NCC(c1c(F)cccc1F)N1CC(C)OC(C)C1 (stereo not shown) [1-I13, N-[2-(2,6-difluorophenyl)-2-(2,6-dimethylmorpholin-4-yl)ethyl]prop-2-enamide] | 82.5112%
32 | O=C(CCl)NC(c1ccccc1)C1CCCCC1 (stereo not shown) [6-E12, 2-chloro-N-[cyclohexyl(phenyl)methyl]acetamide] | 79.0217%
33 | Cc1cc(NC(=O)CCl)n(-c2ccccc2)n1 [4-G05, 2-chloro-N-(3-methyl-1-phenyl-1H-pyrazol-5-yl)acetamide] | 102.825%
34 | C=CC(=O)N1CCC(C(=O)NCc2ccoc2C)CC1 [1-E14, N-[(2-methylfuran-3-yl)methyl]-1-(prop-2-enoyl)piperidine-4-carboxamide] | 89.0882%
35 | O=C(CCl)NCCSc1ccccc1 [4-G21, 2-chloro-N-[2-(phenylsulfanyl)ethyl]acetamide] | 113.522%
36 | CCC(=O)Nc1ccc(C(=O)CCl)cc1 [10-C03, N-[4-(2-chloroacetyl)phenyl]propanamide] | 111.903%
37 | C=CC(=O)NCc1cnc(-c2ccc(C(F)(F)F)cc2)s1 [1-C13, N-({2-[4-(trifluoromethyl)phenyl]-1,3-thiazol-5-yl}methyl)prop-2-enamide] | 68.9088%
38 | COc1ccc(OC)c(NC(=O)CCl)c1 [6-O04, 2-chloro-N-(2,5-dimethoxyphenyl)acetamide] | 96.0091%
39 | N#CC(=Cc1cc2c(cc1[N+](=O)[O-])OCO2)C(=O)NC1CCCCC1 [8-F22, 2-cyano-N-cyclohexyl-3-(6-nitro-1,3-dioxaindan-5-yl)prop-2-enamide] | 83.6846%
40 | O=C(CCl)Nc1nnc(-c2ccccc2Cl)s1 [6-K17, 2-chloro-N-[5-(2-chlorophenyl)-1,3,4-thiadiazol-2-yl]acetamide] | 95.8574%
41 | Cc1cccc(NC(=O)NC(=O)CCl)c1C [4-D21, 3-(2-chloroacetyl)-1-(2,3-dimethylphenyl)urea] | 104.033%
42 | Cc1cc(C(=O)CCl)c(C)n1-c1ccon1 [10-F06, 2-chloro-1-[2,5-dimethyl-1-(1,2-oxazol-3-yl)-1H-pyrrol-3-yl]ethan-1-one] | 37.8726%
43 | C=CC(=O)N1CCCC(c2nn(C)cc2C(N)=O)C1 (stereo not shown) [1-D07, 1-methyl-3-[1-(prop-2-enoyl)piperidin-3-yl]-1H-pyrazole-4-carboxamide] | 92.9746%
44 | O=C1C=CC(=O)N1c1ccc(F)cc1 [10-M10, 1-(4-fluorophenyl)-2,5-dihydro-1H-pyrrole-2,5-dione] | 16.8323%
45 | N#CC(=Cc1cc([N+](=O)[O-])ccc1Cl)C(N)=O [8-F21, 3-(2-chloro-5-nitrophenyl)-2-cyanoprop-2-enamide] | 76.0707%
46 | O=C(CCl)c1c[nH]c2ccncc12 [10-K05, 2-chloro-1-{1H-pyrrolo[3,2-c]pyridin-3-yl}ethan-1-one] | 101.305%
